Structures are written as SMILES.

Experiment [1] has as its target Mitogen-activated protein kinase 3 (Homo sapiens) (UniProt P27361). Conditions: at 1 µM.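 Also: values are mean percent inhibition of MAPK3.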
For experiment [2], the target named is SRSF protein kinase 3 (Homo sapiens) (UniProt Q9UPE1). As to conditions: at 0.1 µM.
The target is the same in experiment [3]. As to conditions: at 1 µM.
Experiment [4] has as its target Mitogen-activated protein kinase 14 (Homo sapiens) (UniProt Q16539). Conditions: at 0.1 µM.
For experiment [5] the target is unchanged. Conditions: at 1 µM.
The target in experiment [6] is Mitogen-activated protein kinase 11 (Homo sapiens) (UniProt Q15759). Conditions: at 0.1 µM.
For experiment [7] the target is unchanged. Conditions: at 1 µM.
In experiment [8] the target is T1, Mitogen-activated protein kinase 13 (Homo sapiens) (UniProt O15264).
T1 sequence (whole entry): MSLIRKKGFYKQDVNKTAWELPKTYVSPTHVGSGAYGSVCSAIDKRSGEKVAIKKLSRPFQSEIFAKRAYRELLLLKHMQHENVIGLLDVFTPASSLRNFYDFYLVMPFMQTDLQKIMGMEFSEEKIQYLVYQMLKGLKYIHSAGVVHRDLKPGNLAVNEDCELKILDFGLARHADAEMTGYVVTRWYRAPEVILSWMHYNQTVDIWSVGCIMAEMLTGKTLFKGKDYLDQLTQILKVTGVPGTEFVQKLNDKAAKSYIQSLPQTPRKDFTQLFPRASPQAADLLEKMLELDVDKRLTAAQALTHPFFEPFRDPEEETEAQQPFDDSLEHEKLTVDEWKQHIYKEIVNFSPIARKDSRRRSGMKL
Conditions: at 0.1 µM.

Experiment [9] has as its target T1, Mitogen-activated protein kinase 13 (Homo sapiens). As to conditions: at 1 µM.
For experiment [10], the target named is T2, Mitogen-activated protein kinase 12 (Homo sapiens) (UniProt P53778).
T2 sequence (whole entry): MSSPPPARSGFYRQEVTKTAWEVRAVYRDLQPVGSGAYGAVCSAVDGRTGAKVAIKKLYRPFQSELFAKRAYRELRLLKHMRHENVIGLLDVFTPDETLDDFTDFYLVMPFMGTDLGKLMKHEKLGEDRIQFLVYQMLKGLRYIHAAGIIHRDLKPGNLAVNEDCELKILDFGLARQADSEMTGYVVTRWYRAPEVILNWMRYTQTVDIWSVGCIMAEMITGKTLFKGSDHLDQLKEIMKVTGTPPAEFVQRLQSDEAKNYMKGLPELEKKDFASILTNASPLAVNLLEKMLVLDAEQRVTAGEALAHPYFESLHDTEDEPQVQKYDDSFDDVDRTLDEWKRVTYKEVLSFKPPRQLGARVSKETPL
As to conditions: at 0.1 µM.

Experiment [11] concerns the target T2, Mitogen-activated protein kinase 12 (Homo sapiens). As to conditions: at 1 µM.
Experiment [12] deals with SRSF protein kinase 1 (Homo sapiens) (UniProt Q96SB4). Conditions: at 0.1 µM.
Experiment [13] has the same target. Conditions: at 1 µM.
Experiment [14] deals with Phosphatidylinositol 4,5-bisphosphate 3-kinase catalytic subunit alpha isoform (Homo sapiens) (UniProt P42336). As to conditions: at 0.1 µM.
The target is the same in experiment [15]. Conditions: at 1 µM.
Experiment [16] has as its target T3, Phosphatidylinositol 4,5-bisphosphate 3-kinase catalytic subunit delta isoform (Homo sapiens) (UniProt O00329).
T3 sequence (whole entry): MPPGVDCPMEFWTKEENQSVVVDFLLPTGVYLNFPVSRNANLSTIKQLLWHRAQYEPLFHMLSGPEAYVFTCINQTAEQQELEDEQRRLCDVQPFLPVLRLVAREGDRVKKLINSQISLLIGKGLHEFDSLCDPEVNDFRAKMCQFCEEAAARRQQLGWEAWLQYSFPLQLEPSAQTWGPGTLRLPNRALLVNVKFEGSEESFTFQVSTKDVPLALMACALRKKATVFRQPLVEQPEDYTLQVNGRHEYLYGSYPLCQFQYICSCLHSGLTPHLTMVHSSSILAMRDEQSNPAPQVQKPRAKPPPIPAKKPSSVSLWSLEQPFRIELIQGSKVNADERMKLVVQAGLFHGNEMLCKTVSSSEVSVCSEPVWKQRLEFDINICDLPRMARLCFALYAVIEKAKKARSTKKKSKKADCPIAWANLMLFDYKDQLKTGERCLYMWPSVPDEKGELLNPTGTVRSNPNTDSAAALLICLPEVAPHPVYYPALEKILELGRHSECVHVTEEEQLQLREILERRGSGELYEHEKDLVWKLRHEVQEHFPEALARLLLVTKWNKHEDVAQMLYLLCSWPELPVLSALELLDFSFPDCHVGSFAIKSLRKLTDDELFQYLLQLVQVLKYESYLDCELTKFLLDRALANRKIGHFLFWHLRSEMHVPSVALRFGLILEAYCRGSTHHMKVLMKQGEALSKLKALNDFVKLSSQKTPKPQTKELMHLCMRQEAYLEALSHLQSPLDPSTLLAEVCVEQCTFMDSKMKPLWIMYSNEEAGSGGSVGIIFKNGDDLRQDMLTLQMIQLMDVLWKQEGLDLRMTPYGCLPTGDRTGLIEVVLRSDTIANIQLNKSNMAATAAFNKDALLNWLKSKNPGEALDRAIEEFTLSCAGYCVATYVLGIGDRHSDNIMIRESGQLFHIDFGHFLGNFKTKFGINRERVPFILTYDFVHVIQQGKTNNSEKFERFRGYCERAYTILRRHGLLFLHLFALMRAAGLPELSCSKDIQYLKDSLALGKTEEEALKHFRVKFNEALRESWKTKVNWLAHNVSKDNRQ
As to conditions: at 0.1 µM.

In experiment [17] the target is T3, Phosphatidylinositol 4,5-bisphosphate 3-kinase catalytic subunit delta isoform (Homo sapiens). Conditions: at 1 µM.
The target in experiment [18] is Phosphatidylinositol 4-kinase beta (Homo sapiens) (UniProt Q9UBF8). As to conditions: at 0.1 µM.
For experiment [19] the target is unchanged. Conditions: at 1 µM.
The target of experiment [20] is Sphingosine kinase 1 (Homo sapiens) (UniProt Q9NYA1). As to conditions: at 0.1 µM.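 Also: mean percent inhibition of SPHK1 activity, measured within the GSK PKIS screening panel.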
Sphingosine kinase 1 (Homo sapiens), sequence (Q9NYA1 whole entry): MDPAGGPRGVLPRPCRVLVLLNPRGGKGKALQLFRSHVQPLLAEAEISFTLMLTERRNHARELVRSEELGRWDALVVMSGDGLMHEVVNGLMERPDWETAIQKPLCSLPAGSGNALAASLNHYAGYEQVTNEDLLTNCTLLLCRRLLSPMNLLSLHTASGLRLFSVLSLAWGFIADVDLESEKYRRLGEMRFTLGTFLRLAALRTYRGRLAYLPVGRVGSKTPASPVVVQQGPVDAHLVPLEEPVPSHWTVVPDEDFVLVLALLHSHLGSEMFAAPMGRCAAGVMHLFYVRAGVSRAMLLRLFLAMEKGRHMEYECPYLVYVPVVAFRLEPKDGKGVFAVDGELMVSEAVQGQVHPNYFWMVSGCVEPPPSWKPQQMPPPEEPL

SRSF protein kinase 1 (Homo sapiens), sequence (Q96SB4 whole entry): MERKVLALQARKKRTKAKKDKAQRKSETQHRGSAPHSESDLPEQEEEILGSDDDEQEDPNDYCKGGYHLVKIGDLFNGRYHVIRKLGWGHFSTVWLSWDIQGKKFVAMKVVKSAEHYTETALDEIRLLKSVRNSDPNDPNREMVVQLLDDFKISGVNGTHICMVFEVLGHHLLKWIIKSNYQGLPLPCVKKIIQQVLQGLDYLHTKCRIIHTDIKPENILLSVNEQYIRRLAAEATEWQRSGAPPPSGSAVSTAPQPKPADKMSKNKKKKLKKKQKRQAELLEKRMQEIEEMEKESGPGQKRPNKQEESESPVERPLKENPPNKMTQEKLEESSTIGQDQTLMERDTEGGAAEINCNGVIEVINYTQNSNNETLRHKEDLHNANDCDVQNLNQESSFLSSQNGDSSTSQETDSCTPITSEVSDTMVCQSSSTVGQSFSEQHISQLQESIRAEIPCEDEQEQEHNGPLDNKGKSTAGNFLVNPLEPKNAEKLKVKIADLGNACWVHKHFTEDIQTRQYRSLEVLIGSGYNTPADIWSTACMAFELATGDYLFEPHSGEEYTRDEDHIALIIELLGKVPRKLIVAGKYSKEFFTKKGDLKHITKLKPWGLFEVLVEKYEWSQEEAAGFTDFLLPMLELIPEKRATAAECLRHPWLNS
Phosphatidylinositol 4-kinase beta (Homo sapiens), sequence (Q9UBF8 2-816 limits assumed): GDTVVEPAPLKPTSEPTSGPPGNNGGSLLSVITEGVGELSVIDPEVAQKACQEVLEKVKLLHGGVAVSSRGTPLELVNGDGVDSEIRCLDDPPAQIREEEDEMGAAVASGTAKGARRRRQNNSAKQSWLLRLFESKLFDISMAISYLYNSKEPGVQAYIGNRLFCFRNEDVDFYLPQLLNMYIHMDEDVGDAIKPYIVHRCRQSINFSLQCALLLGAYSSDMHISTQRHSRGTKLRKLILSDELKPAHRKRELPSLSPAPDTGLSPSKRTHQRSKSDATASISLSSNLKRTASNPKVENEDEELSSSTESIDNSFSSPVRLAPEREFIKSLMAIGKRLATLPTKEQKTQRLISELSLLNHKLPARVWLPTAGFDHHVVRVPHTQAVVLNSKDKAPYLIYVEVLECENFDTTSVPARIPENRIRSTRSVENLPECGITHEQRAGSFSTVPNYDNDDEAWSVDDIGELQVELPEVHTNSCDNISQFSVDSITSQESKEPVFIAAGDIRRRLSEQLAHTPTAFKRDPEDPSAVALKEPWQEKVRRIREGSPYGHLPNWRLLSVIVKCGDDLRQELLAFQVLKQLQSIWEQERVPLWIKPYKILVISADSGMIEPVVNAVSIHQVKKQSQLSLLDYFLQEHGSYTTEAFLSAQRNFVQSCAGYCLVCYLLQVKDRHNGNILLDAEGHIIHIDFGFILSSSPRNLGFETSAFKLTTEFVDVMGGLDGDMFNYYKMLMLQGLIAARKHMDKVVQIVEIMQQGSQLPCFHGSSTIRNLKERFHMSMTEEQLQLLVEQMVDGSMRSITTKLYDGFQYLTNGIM
Phosphatidylinositol 4,5-bisphosphate 3-kinase catalytic subunit alpha isoform (Homo sapiens), sequence (P42336 whole entry, canonical isoform): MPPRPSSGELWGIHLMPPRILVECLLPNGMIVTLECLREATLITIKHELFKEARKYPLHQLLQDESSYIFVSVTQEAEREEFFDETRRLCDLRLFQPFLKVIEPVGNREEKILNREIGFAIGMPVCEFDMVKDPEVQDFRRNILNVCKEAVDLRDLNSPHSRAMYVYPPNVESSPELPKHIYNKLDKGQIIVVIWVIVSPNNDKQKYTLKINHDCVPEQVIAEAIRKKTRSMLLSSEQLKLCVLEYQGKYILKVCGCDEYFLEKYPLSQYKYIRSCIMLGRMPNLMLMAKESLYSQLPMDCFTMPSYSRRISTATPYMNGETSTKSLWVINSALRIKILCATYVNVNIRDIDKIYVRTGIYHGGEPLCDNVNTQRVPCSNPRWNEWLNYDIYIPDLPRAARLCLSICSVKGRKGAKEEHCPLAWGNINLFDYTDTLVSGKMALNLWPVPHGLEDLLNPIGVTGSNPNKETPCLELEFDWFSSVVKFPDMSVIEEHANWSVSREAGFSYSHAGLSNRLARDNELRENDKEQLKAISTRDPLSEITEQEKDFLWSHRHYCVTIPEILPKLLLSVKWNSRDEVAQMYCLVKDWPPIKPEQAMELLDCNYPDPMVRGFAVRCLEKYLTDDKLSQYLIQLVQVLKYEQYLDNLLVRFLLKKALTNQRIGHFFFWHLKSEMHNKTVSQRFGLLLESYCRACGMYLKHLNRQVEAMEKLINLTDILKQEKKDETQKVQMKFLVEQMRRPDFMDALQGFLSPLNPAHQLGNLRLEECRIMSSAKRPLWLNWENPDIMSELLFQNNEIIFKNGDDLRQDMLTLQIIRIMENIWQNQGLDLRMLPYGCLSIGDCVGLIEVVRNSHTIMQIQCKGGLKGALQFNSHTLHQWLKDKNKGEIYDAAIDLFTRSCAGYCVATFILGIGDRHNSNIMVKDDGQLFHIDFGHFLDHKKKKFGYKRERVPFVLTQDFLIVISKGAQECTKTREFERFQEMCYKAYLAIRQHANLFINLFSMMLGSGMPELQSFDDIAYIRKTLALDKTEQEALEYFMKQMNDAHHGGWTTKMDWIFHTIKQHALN
SRSF protein kinase 3 (Homo sapiens), sequence (Q9UPE1 whole entry): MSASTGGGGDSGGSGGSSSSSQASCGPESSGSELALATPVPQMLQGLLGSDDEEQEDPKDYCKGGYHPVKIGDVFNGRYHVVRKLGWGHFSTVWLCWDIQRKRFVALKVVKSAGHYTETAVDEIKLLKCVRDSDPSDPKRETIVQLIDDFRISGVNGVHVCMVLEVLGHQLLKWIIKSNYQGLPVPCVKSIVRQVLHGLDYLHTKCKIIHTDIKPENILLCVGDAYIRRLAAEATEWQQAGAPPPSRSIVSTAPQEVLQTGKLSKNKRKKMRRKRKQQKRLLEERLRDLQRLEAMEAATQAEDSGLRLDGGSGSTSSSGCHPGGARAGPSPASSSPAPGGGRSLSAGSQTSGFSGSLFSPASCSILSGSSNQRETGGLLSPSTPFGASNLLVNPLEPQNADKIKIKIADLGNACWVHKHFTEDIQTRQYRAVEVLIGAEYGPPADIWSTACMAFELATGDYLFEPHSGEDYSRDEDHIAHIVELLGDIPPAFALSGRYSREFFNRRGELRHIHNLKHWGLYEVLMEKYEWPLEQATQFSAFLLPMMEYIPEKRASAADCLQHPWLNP
Mitogen-activated protein kinase 11 (Homo sapiens), sequence (Q15759 whole entry): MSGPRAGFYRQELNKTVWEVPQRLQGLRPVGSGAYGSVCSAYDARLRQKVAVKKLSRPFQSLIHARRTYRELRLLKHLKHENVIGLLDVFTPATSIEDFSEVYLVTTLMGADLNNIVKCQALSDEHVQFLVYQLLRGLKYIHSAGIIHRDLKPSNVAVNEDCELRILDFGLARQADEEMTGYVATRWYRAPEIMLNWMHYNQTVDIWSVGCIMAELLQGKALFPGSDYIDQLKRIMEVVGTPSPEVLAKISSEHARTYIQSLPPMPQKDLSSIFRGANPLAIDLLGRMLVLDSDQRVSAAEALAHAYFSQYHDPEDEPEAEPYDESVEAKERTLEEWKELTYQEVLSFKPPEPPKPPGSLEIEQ
Mitogen-activated protein kinase 3 (Homo sapiens), sequence (P27361 whole entry): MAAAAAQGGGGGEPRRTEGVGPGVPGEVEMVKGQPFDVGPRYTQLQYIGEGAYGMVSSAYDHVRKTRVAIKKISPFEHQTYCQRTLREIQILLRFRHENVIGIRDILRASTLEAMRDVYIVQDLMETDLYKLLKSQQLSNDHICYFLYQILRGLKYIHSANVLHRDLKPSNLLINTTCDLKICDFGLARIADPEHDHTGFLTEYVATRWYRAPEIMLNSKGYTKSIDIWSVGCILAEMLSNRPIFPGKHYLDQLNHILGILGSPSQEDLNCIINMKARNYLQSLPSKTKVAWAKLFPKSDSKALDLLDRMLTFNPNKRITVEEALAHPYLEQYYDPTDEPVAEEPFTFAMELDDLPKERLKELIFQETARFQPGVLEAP
Mitogen-activated protein kinase 14 (Homo sapiens), sequence (Q16539 whole entry): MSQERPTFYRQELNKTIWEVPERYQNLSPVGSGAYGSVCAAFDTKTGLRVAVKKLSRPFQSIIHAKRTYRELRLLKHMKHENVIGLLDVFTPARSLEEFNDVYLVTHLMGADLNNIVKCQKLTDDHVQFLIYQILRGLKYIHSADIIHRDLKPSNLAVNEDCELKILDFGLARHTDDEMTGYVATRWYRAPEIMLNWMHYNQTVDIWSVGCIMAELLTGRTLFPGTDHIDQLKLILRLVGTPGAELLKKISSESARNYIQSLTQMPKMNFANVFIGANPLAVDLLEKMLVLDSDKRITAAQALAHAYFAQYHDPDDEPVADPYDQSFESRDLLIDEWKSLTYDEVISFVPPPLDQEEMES

Consider `Nc1nc(-c2ccc(F)cc2)c(-c2ccc3ncccc3n2)s1`, for which the inhibition was 3.86% in [1]; -0.15% in experiment [2]; 2.22% in experiment [3]; 23.6% in [4]; 76.4% in experiment [5]; 7.76% in experiment [6]. Besides, the inhibition in [7] is 33.1%; in [8], 5.53%; in [9] it was 5.76%; in experiment [10] it was 1.26%; in [11], 2.9%; in experiment [12], -1.42%. Further, the inhibition turned out to be 1.42% in [13]; 7.33% in experiment [14]; 20.4% in experiment [15]; 7.18% in [16]; 32.8% in [17]; 8.12% in [18]. The inhibition was found to be 7.23% in experiment [19] and 0.08% in experiment [20].
Take `COc1ccc(-c2cc3c(N)ncnc3o2)cc1`: the inhibition in [1] was -1.51%; in experiment [2], -0.13%; in experiment [3], -0.8%; in experiment [4], -1.46%; in experiment [5], 0.41%; in experiment [6], -1.4%. The inhibition was -0.96% in [7]; -2.33% in experiment [8]; -2.56% in experiment [9]; -1.44% in experiment [10]; -1.89% in experiment [11]; -1.58% in experiment [12]. Further, the inhibition in [13] is 1.06%; in experiment [14] it was -1.98%; in [15], -0.52%; in experiment [16], -0.57%; in experiment [17], 0.07%; in experiment [18], -0.47%. For the same molecule, the inhibition is -0.47% in experiment [19] and 9.34% in experiment [20].
In the case of `CCn1c(-c2nonc2N)nc2cnc(Oc3cccc(NC(=O)c4ccc(N(C)C)cc4)c3)cc21`, the inhibition in [1] was 1.36%; in experiment [2], -1.98%; in [3], -3.41%; in experiment [4], -0.32%; in [5] it was 8.29%; in experiment [6], 1.19%. Moreover, the inhibition is 1.94% in experiment [7]; -1.13% in experiment [8]; 2.57% in [9]; 0.02% in [10]; 1.5% in experiment [11]; -1.72% in [12]. In addition, the inhibition in [13] was -1.86%; in experiment [14], -0.72%; in [15], 0.76%; in experiment [16] it was 0.62%; in experiment [17] it was 1.65%; in experiment [18] it was -0.87%. Besides, the inhibition was 2.47% in [19] and -2.61% in [20].
Take `CCN1CCC(CC(=O)Nc2n[nH]c3nnc(-c4cccc(F)c4F)cc23)CC1`: the inhibition was 2.9% in experiment [1]; -0.22% in [2]; 0.53% in experiment [3]; 1.3% in [4]; 1.76% in experiment [5]; 2.75% in experiment [6]. Besides, the inhibition in experiment [7] is 4.66%; in [8], 1.08%; in [9], 0.01%; in [10] it was 1.4%; in [11], 1.97%; in [12], -2.57%. Besides, the inhibition was -3.98% in experiment [13]; 3.38% in experiment [14]; 2.58% in experiment [15]; 2.16% in experiment [16]; 1.94% in experiment [17]; 2.58% in experiment [18]. Also, the inhibition was -1.91% in experiment [19] and 0.09% in [20].
Regarding `CNC(=O)c1cc(-c2ccc(F)cc2)cc(-c2ccc(S(=O)(=O)N3CCCC3)cc2)c1N`, the inhibition in [1] was 1.92%; in experiment [2], -1.6%; in experiment [3], -0.52%; in [4], 4.95%; in experiment [5] it was 4.5%; in experiment [6], 1.39%. The inhibition in experiment [7] is 3.19%; in experiment [8] it was 3.39%; in [9], 2.91%; in experiment [10], 2.77%; in [11], 2.47%; in experiment [12], -2.58%. For the same molecule, the inhibition in experiment [13] was -1.56%; in experiment [14] it was 2.34%; in experiment [15] it was 1.39%; in experiment [16], 0.79%; in experiment [17], 1.11%; in [18], -2.09%. Further, the inhibition is 1.93% in experiment [19] and -0.85% in [20].
With `COC(=O)c1sc(-n2cnc3cc(OC)c(OC)cc32)cc1OCc1ccccc1C(F)(F)F`, the inhibition in experiment [1] is 2.3%; in experiment [2] it was -0.91%; in [3], -2.27%; in experiment [4], 2.39%; in experiment [5], 9.56%; in [6], 6.02%. Moreover, the inhibition is 8.21% in experiment [7]; -0.67% in experiment [8]; 4.4% in experiment [9]; 0.89% in experiment [10]; 2.9% in experiment [11]; -3.05% in [12]. For the same molecule, the inhibition in experiment [13] was -6.39%; in [14], 4.25%; in [15], 4.16%; in experiment [16], 2.55%; in experiment [17], 4.61%; in experiment [18], -0.98%. The inhibition is -2.56% in experiment [19] and -3.91% in [20].

One may read the inhibition as the drop in the measured response relative to a control, in per cent.

The values above are taken from ChEMBL document CHEMBL1961873, “Compounds: GSK PKIS; Assays: Nanosyn kinase panel” (2012).
